# Compounds with a hit are over-represented: about 4.2% of the library has one in this group of screens.
# hgDAF12 agonist: agonists of H. glycines DAF-12 nuclear receptor; HEK293 GAL4-hgDAF12 UAS-luciferase reporter, agonist luminescence; normalized to butyrate control; activation, % at 6.8 µM; 370,000 compounds, 1.8% hits;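 active = activation above a cutoff set at the mean of all screened compounds plus 3 SD, cut at about 10% in these data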
# DAX1 StAR inh: blocks DAX1 repression of SF-1 activated StAR promoter | inhibition, % at 6.8 µM | HEK293T StAR-luciferase reporter, SF-1/DAX-1 repression relief | 370,000 compounds, 1.1% hits | AID 652010;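 active = inhibition above the mean over all tested compounds plus 3 SD, cut at about 3.6% in these data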;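 note: higher inhibition means more luminescence from relief of DAX-1 repression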
# Wnt bcat act: Wnt/beta-catenin pathway activation | activation, % at 9.35 µM | Wnt/beta-catenin reporter cell assay, activator, plate reader | 300,000 compounds, 1.2% hits; in the data active = activation above about 30%, passing the limit was not always enough; inconclusive = no clear call, values can overlap the other calls
# esBAF inh: inhibitors of esBAF chromatin remodeling in mouse ES cells | Bmi1-luciferase knock-in reporter, 24 h; 100% = twice the neutral-well signal | reporter increase, % at 12.5 µM | 350,000 compounds, 2% hits; in the data active = activation above about 40%; inconclusive = no clear call, values can overlap the other calls;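 note: a rise in the Bmi1 reporter signal indicates esBAF inhibition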
# hcDAF-12 act: activates DAF-12 receptor from parasite H. contortus; HEK293 hcDAF-12 lit1-tk-luc reporter, luminescence; 0% DMSO, 100% Δ7-dafachronic acid; AID 652067; 370,000 compounds, 1.4% hits; activation, % at 6.8 µM;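 active = activation above the mean of all tested compounds plus 3 SD, cut at about 5.5% in these data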
# ssDAF-12 act: S. stercoralis DAF-12 activation, primary screen; HEK293 ssDAF-12/GRIP1 lit1-tk-luc reporter, luminescence; % of 3 µM dafachronic acid response; 370,000 compounds, 1% hits; activation, % at 6.8 µM;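 active = activation above the mean over all tested compounds plus 3 SD, cut at about 0.9% in these data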
# Numbers stand for hits; - = inactive; ? = inconclusive; . = not tested or not shown.
SMILES,hgDAF12 agonist,DAX1 StAR inh,Wnt bcat act,esBAF inh,hcDAF-12 act,ssDAF-12 act
C[C@H](CO)N1C[C@H](C)[C@@H](CN(C)C(=O)NC2CCCCC2)Oc2ccc(NC(=O)Nc3ccc4c(c3)OCO4)cc2CC1=O,.,.,.,-,.,.
C[C@H]1CN([C@@H](C)CO)C(=O)c2cc(NC(=O)Cc3cn(C)c4ccccc34)ccc2O[C@H]1CN(C)S(=O)(=O)c1ccccc1,.,.,.,-,.,.
O=C(O)C1(Nc2ccccc2Cl)CCCC1,-,-,-,.,-,-
CN(C)CCCN(C(=O)c1cc(Cl)sc1Cl)c1nc2cc3c(cc2s1)OCO3,-,4.1,-,.,-,-
Cn1c(=O)[nH]c(=O)c2c1nc(Br)n2C/C=N/Nc1ccccc1,-,3.7,-,-,-,-
CCOc1cccc(/C=C/c2ccc3cccc(O)c3n2)c1O,10,-,48,87,5.8,-
Cn1c(=O)c(-c2ccccc2N)nc2ccccc21,-,-,.,.,6.3,-
C[C@@H]1CN([C@H](C)CO)C(=O)c2cc(C#CC3(O)CCCC3)cnc2O[C@@H]1CN(C)C(=O)C1CCOCC1,.,.,.,-,.,.
Cc1nc2ccc(C(=O)OCc3ccccc3Br)cc2nc1C,-,-,-,102.2,-,-
O=C(NCc1ccc(Cl)cc1)C(=O)Nc1nccs1,-,-,-,.,-,-
COCC#Cc1cnc2c(c1)C(=O)N([C@@H](C)CO)C[C@H](C)[C@H](CN(C)C(=O)Nc1ccccc1OC)O2,.,.,.,-,.,.
O=C(NCC(=O)N1CCOCC1)c1ccc(Br)o1,-,3.7,-,.,-,-
CCCNC(=O)C[C@H]1C[C@H]2c3cc(NS(C)(=O)=O)ccc3O[C@H]2[C@@H](CO)O1,.,.,.,-,.,.
COC(=O)[C@]12C[C@H](CC(=O)NCc3cccs3)C(=O)N(Cc3ccccc3)C1=C[C@H](COCc1ccccc1)O[C@@H]2C,11,-,.,.,-,-
O=C([C@H]1[C@H](CO)[C@H]2Cn3c(cccc3=O)[C@@H]1N2C(=O)c1ccccn1)N1CCCCC1,.,.,.,-,.,.
Cc1cc(C(=O)CN2C(=O)NC(CC(C)C)C2=O)c(C)n1C1CC1 (stereo not given),-,-,-,43,-,-
O=C1c2cccc(NCCCNCCO)c2C(=O)c2cccc(NCCCNCCO)c21,-,-,-,.,-,1.0
CC(C)NC(=O)N(C)C[C@H]1Oc2ccc(NC(=O)NC3CCCCC3)cc2CC(=O)N([C@H](C)CO)C[C@H]1C,.,.,.,-,.,.
O=C1C(C=NCc2ccncc2)=C(O)c2ccccc21,-,-,.,-,-,-
COc1ccc2cc(CCOC3CCCCO3)ncc2c1 (stereo not given),-,-,-,-,6.5,-
CCN1C(=O)CC(N2CCN(c3ccc(C(=O)c4ccccc4)cc3)CC2)C1=O (stereo not given),-,-,-,55,-,-
Cc1csc2c(=O)sc(NC(=O)c3ccc(F)cc3Cl)nc12,-,-,-,-,-,-
Cc1ccc(N/C=C2/Sc3ccccc3NC2=O)cc1,-,-,37,.,-,-
CN(C)C(=O)C[C@@H]1CC[C@@H]2[C@H](COC[C@H](O)CN2C(=O)c2ccncc2)O1,.,.,.,-,.,.
CC(C)NC(=O)N(C)C[C@@H]1Oc2ncc(-c3cccc(C#N)c3)cc2C(=O)N([C@H](C)CO)C[C@H]1C,.,.,.,-,.,.
SMILES,hgDAF12 agonist,DAX1 StAR inh,Wnt bcat act,esBAF inh,hcDAF-12 act,ssDAF-12 act
NNC(=O)c1ccc(COc2ccc3ccccc3c2)cc1,-,-,33.0,.,-,-
Cc1cc(NC(=O)c2cccc(Cl)c2)n[nH]1,-,-,-,47.2,-,-
COC(=O)c1ccc(CN2CCCC(CNC(=O)Cc3ccc(OC)cc3)C2)cc1 (stereo not given),-,-,36,-,-,-
N#C/C(=C(/O)CN1CCCCC1)c1nc(-c2ccc(Cl)cc2)cs1,-,-,.,60,-,-
CN1C(=O)c2cc(NC(=O)c3ccc(F)cc3)ccc2OC[C@@H]2O[C@H](CC(=O)O)CC[C@H]21,.,.,.,-,.,.
CCOc1cccc(C(=O)Nc2cccc(-c3nnc(-c4ccccc4)o3)c2)c1,-,-,-,43,-,-
COc1ccc(C)cc1NC(=O)Nc1ccc2c(c1)CCC2,-,-,-,.,-,-
Cc1nn(-c2ccc(C(=O)O)cc2)c(N)c1-c1ccccc1,-,-,-,61,-,-
O=C(/C=C/c1ccco1)Nc1cc(Cl)ccc1C(=O)O,-,-,.,-,-,-
CC(C)Oc1ccc(-c2csc(N3CCC(C(N)=O)CC3)n2)cc1,10.8,.,.,.,-,-
COc1ccc(NC2=Nc3ccccc3CC2)cc1,11,-,39,-,-,-
CC(C)(C)c1ccc(OCCC(=O)Nc2ccc(N3CCOCC3)cc2N2CCOCC2)cc1,-,4.0,-,-,-,-
C[C@H](CO)N1C[C@H](C)[C@H](CN(C)Cc2ccc(Oc3ccccc3)cc2)Oc2cc(-c3ccncc3)ccc2S1(=O)=O,.,.,.,-,.,.
C[C@@H]1CN([C@H](C)CO)C(=O)c2c(c3ccccc3n2C)-c2ccccc2CO[C@@H]1CN(C)CC1CC1,.,.,.,-,.,.
C[C@@H]1CCCCO[C@H](CN(C)Cc2ccccc2)[C@H](C)CN([C@H](C)CO)C(=O)c2cc(NC(=O)NC3CCCCC3)ccc2O1,.,.,.,-,.,.
Cc1cccc(NC(=O)c2cc([N+](=O)[O-])ccc2Cl)c1O,-,-,-,-,6.3,-
CCOc1ccccc1C(=O)NN1C(=O)CCC1=O,-,-,.,.,-,1.0
C[C@H](CO)N1C[C@H](C)[C@H](CN(C)C(=O)c2ccc3c(c2)OCO3)Oc2ncc(/C=C/c3ccccc3)cc2C1=O,.,.,.,-,.,.
O=C(COC(=O)c1ccc(Cl)nc1)Nc1ccc2c(c1)CCC2,-,-,-,-,-,-
O=c1[nH]c(-c2ccc(O)cc2)nc2scc(-c3cccs3)c12,13,-,-,61,-,-
Cc1cccc2sc(NC(=O)C3CC3)nc12,-,-,-,-,-,-
CCOc1cccc(/C=C/c2ccc3cccc(O)c3n2)c1OC,-,-,40,-,-,-
CCOC(=O)Cc1c(C)nc(SC)[nH]c1=O,11,-,-,.,-,-
O=C(Nc1ccc(Cc2ccncc2)cc1)c1cccc([N+](=O)[O-])c1,-,-,-,-,-,-
COc1cc(/C=N/Nc2nncc3ccccc23)cc(OC)c1OC,-,-,-,-,-,-
SMILES,hgDAF12 agonist,DAX1 StAR inh,Wnt bcat act,esBAF inh,hcDAF-12 act,ssDAF-12 act
C[C@@H]1CN([C@@H](C)CO)C(=O)c2cc(Br)cnc2O[C@H]1CN(C)S(=O)(=O)c1ccc(F)cc1,.,.,.,-,.,.
CN1CCN(C(=O)C[C@@H]2CC[C@H]3[C@@H](COC[C@@H](O)CN3C(=O)Nc3ccc(F)cc3)O2)CC1,.,.,.,-,.,.
CCOC(=O)/C(C#N)=C1/C=CN(c2ccccc2)C=N1,-,-,-,-,-,-
CC(C)NC(=O)N(C)C[C@@H]1OCc2ccccc2-c2c(n(C)c3ccccc23)C(=O)N([C@H](C)CO)C[C@@H]1C,.,.,.,-,.,.
C[C@H](NC(=O)C[C@@H]1C[C@@H]2c3cc(NS(=O)(=O)c4ccc(F)cc4)ccc3O[C@@H]2[C@H](CO)O1)c1ccccc1,.,.,.,-,.,.
O=C(C[C@@H]1C[C@@H]2c3cc(NC(=O)Cc4ccncc4)ccc3O[C@@H]2[C@H](CO)O1)NCC1CC1,.,.,.,-,.,.

# High-throughput results as filed in PubChem BioAssay.
